Experimental findings from article PMC7862700, “An all-to-all approach to the identification of sequence-specific readers for epigenetic DNA modifications on cytosine” are described below.

Assay in all cases: DAPPL (digital affinity profiling via proximity ligation, sequencing); 10 mM Tris-HCl pH 7.5, 50 mM NaCl, 1 mM DTT, 4% glycerol, room temperature, 30 min; GST-TFs on glutathione beads, 16-mer random dsDNA library, 0.1% formaldehyde crosslink after washing; high values mean tight binding
Holding throughout (conditions): protein: recombinant; tags: N-terminal GST; dsDNA, one strand shown

The target in one assay is T1, FLI1 (Homo sapiens, UniProt Q01543 1-452).
T1 sequence: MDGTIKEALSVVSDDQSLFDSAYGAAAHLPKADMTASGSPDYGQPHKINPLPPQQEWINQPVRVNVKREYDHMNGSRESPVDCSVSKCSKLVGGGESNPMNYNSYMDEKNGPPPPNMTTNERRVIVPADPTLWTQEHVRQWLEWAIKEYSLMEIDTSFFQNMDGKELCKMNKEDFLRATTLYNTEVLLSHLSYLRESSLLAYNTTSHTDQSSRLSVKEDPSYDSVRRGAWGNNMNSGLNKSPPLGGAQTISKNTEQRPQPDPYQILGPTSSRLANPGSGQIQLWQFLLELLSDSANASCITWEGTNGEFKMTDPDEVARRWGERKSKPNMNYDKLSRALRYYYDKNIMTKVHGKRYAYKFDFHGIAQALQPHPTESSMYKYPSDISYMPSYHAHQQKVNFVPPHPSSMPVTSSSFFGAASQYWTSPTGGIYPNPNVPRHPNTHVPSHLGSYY
The gist of the method: (§1)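 Pools were built from human transcription factors expressed in yeast as GST fusions, captured on glutathione beads and DNA-barcoded, along with a tag-only sample. Incubation with 200 nmole of a 16-mer random double-stranded DNA library lasted 30 min at room temperature in Tris/NaCl/DTT/glycerol buffer, and was followed by washing, 0.1% formaldehyde crosslinking, proximity ligation, PCR amplification and Illumina NextSeq500 sequencing. Binding signal is the quotient of each hexamer's read frequency for a factor and its frequency for the tag-only sample.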

A further assay addresses T2, ELK1 (Homo sapiens, UniProt P19419 1-428).
T2 sequence: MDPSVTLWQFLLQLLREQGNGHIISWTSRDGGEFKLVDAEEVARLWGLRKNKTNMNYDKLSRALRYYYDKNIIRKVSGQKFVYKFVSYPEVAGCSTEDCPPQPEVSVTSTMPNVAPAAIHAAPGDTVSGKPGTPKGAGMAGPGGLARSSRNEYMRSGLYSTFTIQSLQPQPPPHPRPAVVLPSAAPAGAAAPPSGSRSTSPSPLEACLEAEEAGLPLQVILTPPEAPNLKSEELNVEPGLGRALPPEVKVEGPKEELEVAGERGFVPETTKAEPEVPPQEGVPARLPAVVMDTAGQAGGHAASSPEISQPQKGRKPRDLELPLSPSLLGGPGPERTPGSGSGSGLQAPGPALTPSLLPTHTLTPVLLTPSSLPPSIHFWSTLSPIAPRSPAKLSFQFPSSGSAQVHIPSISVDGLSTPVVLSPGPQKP
The method in brief: as §1

Another assay deals with T3, GABPA (Homo sapiens, UniProt Q06546 1-454).
T3 sequence: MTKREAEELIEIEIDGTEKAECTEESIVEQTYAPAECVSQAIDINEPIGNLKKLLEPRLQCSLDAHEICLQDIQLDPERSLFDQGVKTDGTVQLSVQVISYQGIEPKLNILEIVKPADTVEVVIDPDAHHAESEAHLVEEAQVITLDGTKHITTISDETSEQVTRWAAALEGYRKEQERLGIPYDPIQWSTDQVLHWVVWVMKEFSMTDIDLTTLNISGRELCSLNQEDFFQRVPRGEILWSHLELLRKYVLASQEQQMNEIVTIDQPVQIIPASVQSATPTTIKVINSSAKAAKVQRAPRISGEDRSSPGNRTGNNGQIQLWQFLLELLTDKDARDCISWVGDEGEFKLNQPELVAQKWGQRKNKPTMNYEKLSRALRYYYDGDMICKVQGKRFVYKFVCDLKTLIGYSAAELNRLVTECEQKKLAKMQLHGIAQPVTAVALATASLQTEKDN
The method in brief:
as §1

The target in another assay is T4, ERG (Homo sapiens, UniProt P11308 1-479).
T4 sequence: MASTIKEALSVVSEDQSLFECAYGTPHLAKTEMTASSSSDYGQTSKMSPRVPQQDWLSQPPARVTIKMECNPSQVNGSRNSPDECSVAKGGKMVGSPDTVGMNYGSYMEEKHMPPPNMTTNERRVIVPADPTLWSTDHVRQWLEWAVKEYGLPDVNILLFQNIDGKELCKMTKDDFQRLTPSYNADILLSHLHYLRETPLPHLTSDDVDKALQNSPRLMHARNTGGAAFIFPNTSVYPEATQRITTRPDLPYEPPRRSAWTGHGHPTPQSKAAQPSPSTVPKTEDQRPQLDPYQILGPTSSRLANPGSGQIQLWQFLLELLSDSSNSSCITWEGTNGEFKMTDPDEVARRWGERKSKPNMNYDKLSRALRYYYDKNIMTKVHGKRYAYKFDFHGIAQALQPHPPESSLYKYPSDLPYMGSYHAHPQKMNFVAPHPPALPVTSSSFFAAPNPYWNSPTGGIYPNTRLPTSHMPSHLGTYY
The gist of the method:
as §1

A further assay concerns the target ELF1 (Homo sapiens, UniProt P32519 1-619). The method in brief:
as §1

Another assay has as its target T5, EHF (Homo sapiens, UniProt Q9NZC4 1-300).
T5 sequence: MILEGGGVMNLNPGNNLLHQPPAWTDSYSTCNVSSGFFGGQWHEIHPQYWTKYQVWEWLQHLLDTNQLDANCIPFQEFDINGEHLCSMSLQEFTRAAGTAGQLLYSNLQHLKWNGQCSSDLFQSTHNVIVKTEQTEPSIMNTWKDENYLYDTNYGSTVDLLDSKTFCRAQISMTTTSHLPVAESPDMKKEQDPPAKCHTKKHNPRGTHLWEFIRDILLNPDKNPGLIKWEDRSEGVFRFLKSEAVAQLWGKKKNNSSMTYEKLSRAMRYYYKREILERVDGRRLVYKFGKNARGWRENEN
The method in brief:
as §1

The next assay has as its target SPI1 (Homo sapiens, UniProt P17947 1-270). The method in brief: as §1
The target of the next assay is SPIB (Homo sapiens, UniProt Q01892 1-262). The gist of the method:
as §1

In the next assay the target is T6, ELK3 (Homo sapiens, UniProt P41970 1-407).
T6 sequence: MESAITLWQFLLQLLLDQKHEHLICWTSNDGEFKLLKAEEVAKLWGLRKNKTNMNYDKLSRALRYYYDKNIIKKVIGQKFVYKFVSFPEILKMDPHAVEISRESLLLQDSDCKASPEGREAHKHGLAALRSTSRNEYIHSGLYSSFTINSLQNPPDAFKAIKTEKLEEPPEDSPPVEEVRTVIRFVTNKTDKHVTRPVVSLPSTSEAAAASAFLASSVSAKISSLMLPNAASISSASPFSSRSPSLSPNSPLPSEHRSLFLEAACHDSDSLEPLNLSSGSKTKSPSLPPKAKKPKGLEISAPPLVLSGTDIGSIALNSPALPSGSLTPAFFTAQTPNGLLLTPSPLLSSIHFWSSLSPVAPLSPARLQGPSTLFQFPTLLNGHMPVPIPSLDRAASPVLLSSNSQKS
The gist of the method:
as §1

Sequence of ELF1 (P32519 whole entry): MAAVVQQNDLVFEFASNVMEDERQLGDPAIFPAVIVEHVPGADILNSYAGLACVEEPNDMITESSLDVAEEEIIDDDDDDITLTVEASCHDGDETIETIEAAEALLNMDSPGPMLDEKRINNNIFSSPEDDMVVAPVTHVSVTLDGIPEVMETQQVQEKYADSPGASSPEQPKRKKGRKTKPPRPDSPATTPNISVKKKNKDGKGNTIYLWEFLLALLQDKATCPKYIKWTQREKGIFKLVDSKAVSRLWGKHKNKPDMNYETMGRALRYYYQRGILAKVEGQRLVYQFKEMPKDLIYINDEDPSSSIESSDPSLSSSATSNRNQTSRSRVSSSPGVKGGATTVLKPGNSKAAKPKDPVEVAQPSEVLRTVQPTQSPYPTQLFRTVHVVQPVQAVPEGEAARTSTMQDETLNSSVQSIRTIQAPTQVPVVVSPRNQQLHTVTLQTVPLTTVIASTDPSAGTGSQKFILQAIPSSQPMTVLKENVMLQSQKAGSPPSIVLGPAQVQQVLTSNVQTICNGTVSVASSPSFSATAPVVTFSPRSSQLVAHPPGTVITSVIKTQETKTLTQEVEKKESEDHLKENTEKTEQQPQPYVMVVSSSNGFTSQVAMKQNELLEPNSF
Sequence of SPIB (Q01892 whole entry): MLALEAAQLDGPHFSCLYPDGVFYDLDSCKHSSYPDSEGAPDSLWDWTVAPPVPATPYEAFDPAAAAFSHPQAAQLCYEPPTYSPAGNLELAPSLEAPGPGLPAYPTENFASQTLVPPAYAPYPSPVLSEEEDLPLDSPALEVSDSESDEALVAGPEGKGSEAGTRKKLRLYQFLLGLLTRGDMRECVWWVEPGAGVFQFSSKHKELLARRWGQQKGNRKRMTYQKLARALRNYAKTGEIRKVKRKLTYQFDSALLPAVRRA

As to CGAAAC, the binding signal in the assay with FLI1 was 1.14 fold enrichment (6-mer frequency, TF over GST control); in the assay with ELK1, 1.15 fold enrichment (6-mer frequency, TF over GST control); with GABPA it was 1.08 fold enrichment (6-mer frequency, TF over GST control); with ERG, 1.21 fold enrichment (6-mer frequency, TF over GST control); with ELF1, 1.23 fold enrichment (6-mer frequency, TF over GST control); with EHF it was 1.17 fold enrichment (6-mer frequency, TF over GST control). Moreover, the binding signal in the assay with SPI1 was 1.21 fold enrichment (6-mer frequency, TF over GST control); in the assay with SPIB it was 1.16 fold enrichment (6-mer frequency, TF over GST control); in the assay with ELK3 it was 1.07 fold enrichment (6-mer frequency, TF over GST control).
